# Data from PubChem BioAssay AID722 (NMMLSC, 2007).
# Screen size: about 1,300 compounds; about 40 (3%) were called active. No stated cut-off is given here; in the data, active means inhibition above about 30%; inactive means the rest. Many of the other results were omitted from the sample, so actives are more common in it than they were.
# Molecular target: fMet-Leu-Phe receptor (Homo sapiens) (UniProt P21462)
# Assay: human FPR1 ligand displacement screen – cell-based, flow cytometry, SAR analysis, primary screen (AID 722)
# Settings: FPR-expressing cells, fluorescent ligand binding inhibition, hits give high values, concentration not given here
# Sequence of fMet-Leu-Phe receptor (Homo sapiens) (P21462 whole entry, looked up): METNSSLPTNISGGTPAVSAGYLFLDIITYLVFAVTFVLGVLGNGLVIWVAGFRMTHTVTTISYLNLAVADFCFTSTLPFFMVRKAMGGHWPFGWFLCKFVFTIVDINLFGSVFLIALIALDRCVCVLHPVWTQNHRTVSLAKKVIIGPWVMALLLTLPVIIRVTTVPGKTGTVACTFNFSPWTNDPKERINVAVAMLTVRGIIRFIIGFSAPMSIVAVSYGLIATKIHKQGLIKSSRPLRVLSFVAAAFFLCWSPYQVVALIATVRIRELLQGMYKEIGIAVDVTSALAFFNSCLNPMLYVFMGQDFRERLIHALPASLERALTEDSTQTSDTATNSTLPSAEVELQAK
row,SMILES,inhibition
1,CCOC(=O)c1c(NC(=O)c2cc(F)c(F)cc2Cl)sc2c1CCC2,-9.6% (inactive)
2,COc1cccc(OC)c1C(=O)Oc1ccc2c(=O)c(-c3ccc(Cl)cc3)c(C(F)(F)F)oc2c1,4.7% (inactive)
3,COc1ccc(-c2c(C(F)(F)F)oc3cc(OC(=O)c4ccc(C)cc4)ccc3c2=O)cc1OC,-0.2% (inactive)
4,Cc1ccc(C)c(NC(=O)Cn2c(-c3nonc3N)nc3ccccc32)c1,5.3% (inactive)
5,COc1ccc(C2/C(=C(\O)c3ccccc3)C(=O)C(=O)N2CCN2CCOCC2)c(OC)c1 (stereo not drawn),17% (inactive)
6,O=C(C1=C(O)C(=O)N(CCc2ccccc2)C1c1ccc([N+](=O)[O-])cc1)c1cccs1 (stereo not drawn),-7.4% (inactive)
7,O=C(c1ccccc1F)N(Cc1ccco1)Cc1ccccc1F,9.3% (inactive)
8,CCc1cc2c(=O)c(-c3nc4ccccc4n3C)c(C)oc2c(CN2CCCCC2)c1O,-12.9% (inactive)
9,CCOC(=O)c1sc(N2C(=O)C(=O)/C(=C(/O)c3ccccc3)C2c2ccc(C(C)C)cc2)nc1C (stereo not drawn),7.9% (inactive)
10,CCCC(=O)N(Cc1ccco1)S(=O)(=O)c1cccc2cccnc12,97.6% (active)
11,COc1ccc(C2C(C(=O)c3cc4ccccc4o3)=C(O)C(=O)N2CCN(C)C)cc1 (stereo not drawn),-8.1% (inactive)
12,Cc1ccccc1NC(=S)N(Cc1ccco1)C(C)c1ccccn1 (stereo not drawn),-1% (inactive)
13,O=C1C(=O)N(CCCN2CCOCC2)C(c2cccnc2)/C1=C(\O)c1ccccc1 (stereo not drawn),-3.2% (inactive)
14,COc1ccc(C2NC(=O)C(=O)/C2=C(\O)c2ccc(Cl)cc2)cc1 (stereo not drawn),-4.8% (inactive)
15,COc1ccccc1-c1c(C(F)(F)F)oc2cc(OC(=O)c3ccco3)ccc2c1=O,59% (active)
16,COC(=O)c1c(NC(=O)c2ccc(C)cc2)sc(C)c1C,-13.3% (inactive)
17,CC(=O)C1=C(O)C(=O)N(CCc2c(C)[nH]c3ccccc23)C1c1cccc([N+](=O)[O-])c1 (stereo not drawn),9.3% (inactive)
18,CCc1cc2c(=O)c(-c3nc4ccccc4s3)c(C)oc2cc1OC(C)=O,4% (inactive)
19,O=C(c1ccccc1)N(Cc1ccco1)Cc1ccccc1Cl,-5% (inactive)
20,CCc1ccc(CN(Cc2ccco2)C(=O)c2ccccc2)cc1,2.2% (inactive)
21,COc1ccc(C2C(C(=O)c3cc4ccccc4o3)=C(O)C(=O)N2CCN(C)C)cc1OC (stereo not drawn),66.9% (active)
22,COc1cccc(Oc2c(C(F)(F)F)oc3cc(O)ccc3c2=O)c1,9.2% (inactive)
23,CCCCCCOc1cccc(N2C(=O)C(=O)/C(=C(\O)c3ccccc3)C2c2ccc(C(C)C)cc2)c1 (stereo not drawn),-11.9% (inactive)
24,O=c1c2cccnc2n(Cc2ccccc2F)c(=O)n1Cc1ccccc1,-7.5% (inactive)
25,COc1ccc(C2C(C(C)=O)=C(O)C(=O)N2Cc2ccco2)cc1OC (stereo not drawn),1.8% (inactive)
26,Cc1onc(-c2c(Cl)cccc2Cl)c1C(=O)N1CCCC(C)C1 (stereo not drawn),-2.1% (inactive)
27,COc1ccc(/C(O)=C2/C(=O)C(=O)N(CCc3c(C)[nH]c4ccccc34)C2c2ccc(Cl)cc2)cc1 (stereo not drawn),4.2% (inactive)
28,COCCCN1C(=O)C(=O)/C(=C(/O)c2ccccc2)C1c1cc(OC)ccc1OC (stereo not drawn),11.4% (inactive)
